# Measurements from PubChem BioAssay (NCATS).
# Results filed as inconclusive are left out. Where a call stands in place of a potency, no number is given. The source made the active and inactive calls. Calls follow the shape of the dose curve; as a rule, active = well fitted inhibition curve with a large enough effect; inconclusive = small, poorly fitted or top-dose-only effect; inactive = flat fitted curve, though single readings scatter.
# Assays:
# Assay in all cases: qHTS profiling for inhibitors of Plasmodium falciparum proliferation (AID 504749); also: nearly all actives have a fitted effect of over 60% in size
# CP247 = settings: P. falciparum in erythrocytes, SYBR Green DNA, 72 h; series mostly up to 28.7 µM
# Summary of the method: (§1)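 Three-day growth assay of blood-stage parasites in erythrocytes (0.3% parasitemia, 2.5% hematocrit) at 37 C, 5% CO2, quantified by SYBR Green DNA staining after overnight detergent lysis.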
# CP250 = settings: P. falciparum in erythrocytes, SYBR Green DNA, 72 h; series mostly up to 12.8 µM
# Summary of the method: as §1
# CP252 = settings: P. falciparum in erythrocytes, SYBR Green DNA, 72 h; series mostly up to 12.8 µM
# Summary of the method: as §1
# CP256 = settings: P. falciparum in erythrocytes, SYBR Green DNA, 72 h; series mostly up to 28.7 µM
# Summary of the method: as §1
# CP262 = settings: P. falciparum in erythrocytes, SYBR Green DNA, 72 h; series mostly up to 28.7 µM
# Summary of the method: as §1
# CP268 = settings: P. falciparum in erythrocytes, SYBR Green DNA, 72 h; series mostly up to 28.7 µM
# Summary of the method: as §1
# CP269 = settings: P. falciparum in erythrocytes, SYBR Green DNA, 72 h; series mostly up to 28.7 µM
# Summary of the method: as §1
# CP286 = settings: P. falciparum in erythrocytes, SYBR Green DNA, 72 h; series mostly up to 28.7 µM
# Summary of the method: as §1
# CP291 = settings: P. falciparum in erythrocytes, SYBR Green DNA, 72 h; series mostly up to 28.7 µM
# Summary of the method: as §1
# CP297 = settings: P. falciparum in erythrocytes, SYBR Green DNA, 72 h; series mostly up to 28.7 µM
# Summary of the method: as §1
# CP305 = settings: P. falciparum in erythrocytes, SYBR Green DNA, 72 h; series mostly up to 28.7 µM
# Summary of the method: as §1
# CP315 = settings: P. falciparum in erythrocytes, SYBR Green DNA, 72 h; series mostly up to 28.7 µM
# Summary of the method: as §1
# CP325 = settings: P. falciparum in erythrocytes, SYBR Green DNA, 72 h; series mostly up to 28.7 µM
# Summary of the method: as §1
# CP329 = settings: P. falciparum in erythrocytes, SYBR Green DNA, 72 h; series mostly up to 28.7 µM
# Summary of the method: as §1
# DFO2036 = settings: P. falciparum in erythrocytes, SYBR Green DNA, 72 h; series mostly up to 28.7 µM
# Summary of the method: as §1
# DIV17 = settings: P. falciparum in erythrocytes, SYBR Green DNA, 72 h; series mostly up to 28.7 µM
# Summary of the method: as §1
# DIV30 = settings: P. falciparum in erythrocytes, SYBR Green DNA, 72 h; series mostly up to 28.7 µM
# Summary of the method: as §1
# Dd2 = settings: P. falciparum in erythrocytes, SYBR Green DNA, 72 h; series mostly up to 28.7 µM
# Summary of the method: as §1
# FAB9 = settings: P. falciparum in erythrocytes, SYBR Green DNA, 72 h; series mostly up to 28.7 µM
# Summary of the method: as §1
# HB3 = settings: P. falciparum in erythrocytes, SYBR Green DNA, 72 h; series mostly up to 28.7 µM
# Summary of the method: as §1
# ICS = settings: P. falciparum in erythrocytes, SYBR Green DNA, 72 h; series mostly up to 28.7 µM
# Summary of the method: as §1
# JCK = settings: P. falciparum in erythrocytes, SYBR Green DNA, 72 h; series mostly up to 28.7 µM
# Summary of the method: as §1
# N140 = settings: P. falciparum in erythrocytes, SYBR Green DNA, 72 h; series mostly up to 28.7 µM
# Summary of the method: as §1
# P93_24 = settings: P. falciparum in erythrocytes, SYBR Green DNA, 72 h; series mostly up to 28.7 µM
# Summary of the method: as §1
# P94_40 = settings: P. falciparum in erythrocytes, SYBR Green DNA, 72 h; series mostly up to 28.7 µM
# Summary of the method: as §1
# PC15 = settings: P. falciparum in erythrocytes, SYBR Green DNA, 72 h; series mostly up to 28.7 µM
# Summary of the method: as §1
# SC27B = settings: P. falciparum in erythrocytes, SYBR Green DNA, 72 h; series mostly up to 28.7 µM
# Summary of the method: as §1
# TAB113 = settings: P. falciparum in erythrocytes, SYBR Green DNA, 72 h; series mostly up to 28.7 µM
# Summary of the method: as §1
# W2 = settings: P. falciparum in erythrocytes, SYBR Green DNA, 72 h; series mostly up to 12.8 µM
# Summary of the method: as §1
# Potency is read from the fitted curve at half-maximal effect.
structure (smiles),measurement,setting,value
CC(=O)OC1C[C@H](O[C@@H]2C(O)C[C@H](O[C@@H]3C(O)C[C@@H](OC4CC[C@]5(C)C(CCC6C5CC(O)[C@@]5(C)C(C7=CC(=O)OC7)CC[C@@]65O)C4)OC3C)OC2C)O[C@H](C)[C@H]1O[C@H]1OC(CO)C(O)C(O)C1O (some centres undefined),Potency,CP247,inactive
same,Potency,CP250,inactive
same,Potency,CP252,inactive
same,Potency,CP256,inactive
same,Potency,CP262,inactive
same,Potency,CP268,inactive
same,Potency,CP269,inactive
same,Potency,CP286,inactive
same,Potency,CP291,inactive
same,Potency,CP297,inactive
same,Potency,CP305,inactive
same,Potency,CP315,inactive
same,Potency,CP325,inactive
same,Potency,CP329,inactive
same,Potency,DFO2036,inactive
same,Potency,DIV17,13.5 µM (active)
same,Potency,DIV30,inactive
same,Potency,Dd2,inactive
same,Potency,FAB9,inactive
same,Potency,HB3,12.6 µM (active)
same,Potency,ICS,5.62 µM (active)
same,Potency,JCK,inactive
same,Potency,N140,inactive
same,Potency,P93_24,12.6 µM (active)
same,Potency,P94_40,inactive
same,Potency,PC15,5.01 µM (active)
same,Potency,SC27B,inactive
same,Potency,TAB113,inactive
same,Potency,W2,13.5 µM (active)
